Measured values as given in PubChem BioAssay (NCI).
This is part of a sample that, as a whole, favours compounds with a hit. Of some 83,000 tested, about 20% had one in any assay.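 48-hour exposure, single concentration, 96-well plates; percent growth endpoint where 0 means no net growth. Active: below 10.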 Values without a mark were called inactive. Active and inactive are the calls of the source.

These compounds were tested on MCF7 breast (assay: NCI-60 one-dose screen, 48 h (100 = growth as untreated, 0 = no growth, -100 = all killed)). Settings: 10 µM unless noted.
`N#Cc1c(N2CCNCC2)nc2sc3cc(Cl)c(Cl)cc3n2c1=N` showed a growth of 75.2%. Work on `Cc1c(O)cc(-c2cnc(N/N=C\c3ccc(Cl)cc3)s2)c(O)c1C` yielded a growth of 71.1%. `COc1ccc(-c2cc(-c3cc(OC)ccc3OC)nc(SCC(=O)c3ccccc3)c2C#N)cc1` showed a growth of 98.3%. Compound `COCCc1ccc(OCC(O)CNC(C)C)cc1` (configuration not stated) has a growth of 101%. `CC/C=C\CCC/C=C1/C(=O)C=C[C@@H]1C/C=C\CCCC(=O)O` showed a growth of 20.2%. `COc1cccc(C(=O)NCCCNc2cc(-c3cn(-c4ccccc4)nc3-c3cccc(OC)c3)ccn2)c1` was tested, and the growth was 37.5%. For `Cc1cc(C(=O)c2ccccc2)c(C)c2c1[nH]c1ccc(Cl)cc12`, the growth was 13.1%. With `Cc1ccc(C(=O)COc2cccc(/C=C3\Oc4ccccc4C3=O)c2)cc1` the growth was 116%. In the case of `COc1cccc(-c2nn(-c3ccccc3)cc2-c2ccnc(NCCNC(=O)Nc3cccc(C(F)(F)F)c3)c2)c1`, the growth is reported as 15.3%. Compound `COc1ccc(/C=N/C2=C(C#N)C(c3ccc(OC)cc3)c3ccc4ccccc4c3O2)cc1` (configuration not stated) has a growth of 34.4%. For `N#CC1=C(NC=O)Oc2c(ccc3ccccc23)C1c1ccccc1` (configuration not stated), the growth was 17.5%. With `CCCCc1ccc(Nc2ccc(Nc3ccc(CCCC)cc3S(=O)(=O)O)c3c2C(=O)c2ccccc2C3=O)c(S(=O)(=O)O)c1` the growth was 86.9%.

Each compound was assayed on HCT-116 colon in the same assay as above. Settings: 10 µM unless noted.
`COc1cc(CCC[P+](c2ccccc2)(c2ccccc2)c2ccccc2)cc2c1OCO2` was tested, and the growth was 22.8%. For `Cc1cc(Cl)nc(NCc2cc(Nc3ccnc4cc(Cl)ccc34)ccc2F)n1`, the growth was 23.7%. In the case of `COc1ccc(C2c3ccc4ccccc4c3Oc3nc(C)[nH]c(=O)c32)cc1` (configuration not stated), the growth is reported as 107%. With `O=C1OC(c2nc3ccccc3s2)=C/C1=C\c1ccc(O)cc1` the growth was 99.8%. `Cc1ccc(NS(=O)(=O)c2ccc3c(c2)C2OCCC2C(c2ccc(C(=O)C(C)C)cc2)N3)cc1C` (configuration not stated) was tested, and the growth was 30.4%. Work on `CC1SC(c2ccc(OCc3ccccc3)cc2)N(NC(=O)C(O)(c2ccccc2)c2ccccc2)C1=O` (configuration not stated) yielded a growth of 39.6%. `S=C(Cc1ccc2c(c1)CCCC2)N1CCOCC1` was tested, and the growth was 87.6%. With `CC1=CN2C(=O)C3C4=C(CCCC4)SC3N=C2CN1c1c(C)cccc1C` (configuration not stated) the growth was 55%. For `CC(=O)n1c(-c2ccc(Cl)cc2)nc2c(c1=O)C(c1ccc(Cl)cc1)c1sc3c(Cl)cccc3c1O2` (configuration not stated), the growth was -45.9% (active). Work on `O=C(N=c1oc2ccccc2cc1-c1cc2ccccc2[nH]1)c1ccc(Cl)cc1` yielded a growth of 20%. For `Cn1ccc2c(c1=O)C(=O)c1nccc3c1c-2nc1ccccc13`, the growth was -94.3% (active). For `COc1ccccc1CNCCCN1C(=O)c2ccc3c4c(ccc(c24)C1=O)C(=O)N(CCCNCCCCN)C3=O`, the growth was -8.71% (active). `C=C1C(=O)O[C@H]2[C@H]1CC/C(COC(=O)C(=O)c1cn(C)c3ccc(OC)cc13)=C\CC[C@@]1(C)O[C@@H]21` was tested, and the growth was -95.1% (active). Work on `O=C(NCCCNc1cc(-c2cn(-c3ccccc3)nc2-c2cccc(O)c2)ccn1)c1cccc(O)c1` yielded a growth of 47.3%. `Cc1c(C(=O)OC(=NC2CCCCC2)NC2CCCCC2)sc2c1c(=O)nc1c(C#N)n[nH]n12` showed a growth of 104%. In the case of `COc1cc(N=Nc2ccc(N)cc2)c(OC)cc1N=Nc1ccccc1.[Cl][Zn][Cl]`, the growth is reported as 101%. With `COc1cc(C2CC(c3cc(OC)c(OCCCOc4ccc(-n5c(/C=C/c6ccccc6)nc6ccccc6c5=O)cc4)c(OC)c3)=NO2)cc(OC)c1OC` (configuration not stated) the growth was 106%. `COc1cc(/C=N/NC(=O)Cn2c(C(C)C)nc3ccccc32)ccc1O` was tested, and the growth was 82.4%. `CC(C)(C)n1cc(-c2ccnc(NCCCNS(=O)(=O)c3ccccc3)c2)c(-c2ccccc2)n1` gave a growth of 57.5%. Work on `COc1ccc(S(=O)(=O)NCCNc2nccc(-c3c(-c4cccc(F)c4)nc4sccn34)n2)cc1` yielded a growth of 19.7%. In the case of `CCOC(=O)c1c(-c2ccc(Cl)cc2)c(C#N)c(=O)n(-c2ccccc2CC)c1N`, the growth is reported as 91.3%. With `O=C(COc1ccc(/C=C2\Oc3ccccc3C2=O)cc1)c1ccc(Cl)cc1` the growth was 88.5%. For `Cc1ccc2nc3ccccc3c(NCc3ccccc3)c2c1`, the growth was 9.4% (active). Compound `O=c1[nH]nc(-c2ccccc2)c2c(-c3ccccc3)onc12` has a growth of 35.7%. With `O=C1C=C[C@]2(C[C@@H](c3cccc(C(F)(F)F)c3)O[C@@H](c3cccc(C(F)(F)F)c3)O2)O1` the growth was -70.6% (active).
